Bioassay records (PubChem)
NPC1 promoter act = activators of NPC1 promoter | actives 2.4% (n = 320,000) | Potency, µM (highest dose often 9.22 µM), for inactives: at the top dose activation, most hits filed as activators | Huh7 NPC1 promoter luciferase reporter, 24 h; also: % of control where 0% means no effect; nearly all actives have a fitted effect of over 60% in size
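Readout is luciferase luminescence, reflecting NPC1 promoter activation in stably transfected Huh7 cells after 24 h compound exposure at 37 °C in reduced-serum medium with 10% FBS.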
ELG1 genotox = genotoxicity induction in ELG1-luciferase HEK293T cells | HEK293T ELG1-luciferase reporter, luminescence, 16 h | Potency, µM (doses to about 46 µM), for the others: at the highest dose activity change, positive = activation, actives largely listed as activators | actives 1.3% (n = 330,000) | AID 504466; also: % of control where 0% means no effect; nearly all actives have a fitted effect of over 60% in size
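Reporter readout depends on ELG1 protein level, which increases with genetic stress. After 16 hr compound exposure at 37 °C, luciferase activity was quantified using ONE-Glo.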
SMN2 splice enh = increases expression of the SMN2 splice variant | HEK293 SMN2-luciferase splicing reporter, luminescence, 30-36 h | Potency, µM (titrated, usually from 46.1 µM), for the others: at the highest dose activity change, positive = activation, hits mostly activators | actives 2.8% (n = 210,000); also: % of control where 0% means no effect; nearly all actives have a fitted effect of over 55% in size
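HEK293 cells carry an SMN2 […]–luciferase reporter in which exon 7 inclusion puts luciferase in frame. Cells were plated 10-12 h before compound addition, then incubated 30-36 h at 37C. ONE-Glo luminescence was read; sodium butyrate at 4.5 mM final served as control.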
Rab9 promoter act = Rab9 promoter activation; Huh7 Rab9 promoter-luciferase reporter, luminescence, 24 h; Potency, µM (doses to about 9.22 µM), inactives show at the highest dose activation, negative = inhibition, hits mostly activators; actives 2.8% (n = 320,000); also: % of control where 0% means no effect; nearly all actives have a fitted effect of over 60% in size
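Promoter activation is measured as luciferase luminescence in Huh7 cells stably transfected with a Rab9 promoter–luciferase construct, following 24 h compound exposure at 37 °C and 10 min reagent incubation at ambient temperature.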
Luc counter = blocks Kinase-Glo luciferase, a counter-screen artifact | Kinase-Glo luciferase, ATP luminescence, 8 min | Q27757 | actives 0.28% (n = 200,000) | AID 1379 | Potency, µM (top dose mostly 38.3 µM), for the others: top-dose activity change, negative = inhibition, hits mostly inhibitors; also: % is scaled to controls: 0 for no effect and ±100 for the full control effect; nearly all actives have a fitted effect of over 60% in size
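Compound is pinned into ATP-containing buffer (10 uM ATP, imidazole pH 7.2, 7 mM MgCl2). Kinase-Glo luciferase reagent is then added. Light output is recorded following an 8-min room-temperature incubation.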
FLuc counter = firefly luciferase modulation, counter-screen for miR-21 project. P08659. purified FLuc, Km substrates, luminescence inhibition. Potency, µM (titrated, usually from 57.5 µM), inactives show at the highest dose activity change, negative = inhibition, usual class: inhibitors. actives 6.9% (n = 360,000). AID 588342;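 also: plate controls were vehicle for no effect and reference inhibitor for full effect; nearly all actives have a fitted effect of over 55% in size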
Target sequence (P08659 whole entry, looked up): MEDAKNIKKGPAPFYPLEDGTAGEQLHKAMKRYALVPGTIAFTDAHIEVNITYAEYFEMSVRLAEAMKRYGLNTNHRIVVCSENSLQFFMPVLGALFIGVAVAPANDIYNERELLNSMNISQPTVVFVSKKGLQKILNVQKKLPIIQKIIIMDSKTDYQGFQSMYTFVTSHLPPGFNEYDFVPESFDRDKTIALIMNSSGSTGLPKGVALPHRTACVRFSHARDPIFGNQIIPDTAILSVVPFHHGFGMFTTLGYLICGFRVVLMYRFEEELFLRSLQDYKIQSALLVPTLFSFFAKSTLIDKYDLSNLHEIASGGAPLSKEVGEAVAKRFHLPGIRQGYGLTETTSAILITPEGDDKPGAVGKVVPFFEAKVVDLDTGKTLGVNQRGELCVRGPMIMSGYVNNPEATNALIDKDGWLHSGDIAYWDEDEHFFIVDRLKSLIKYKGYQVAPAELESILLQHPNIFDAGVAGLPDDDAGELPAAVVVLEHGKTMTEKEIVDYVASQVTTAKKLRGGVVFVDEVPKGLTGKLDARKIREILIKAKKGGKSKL
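Purified P. pyralis luciferase (10nM final) with 10uM D-luciferin and 10uM ATP (Km levels) in 50mM Tris acetate pH 7.5, 10mM Mg acetate, 0.01% Tween-20, 0.05% BSA; qHTS 6-point titration, ~60 µM downward; luminescence read.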
Numbers without * were called inactive; ? = inconclusive; / = no result shown; [ ] = dose if it differs, or a comment. In the library only some 7.3% were active in any assay of this set; here they are far more common. Calls follow the shape of the dose curve; as a rule, active = well fitted curve in the direction sought with a large enough effect; inconclusive = small, poorly fitted or top-dose-only effect, or another doubt; inactive = no such curve, though single readings can be large; an effect the other way counts as inactive or inconclusive. Potency is read from the fitted curve at half-maximal effect.

SMILES	NPC1 promoter act	ELG1 genotox	SMN2 splice enh	Rab9 promoter act	Luc counter	FLuc counter
O=C(Nc1ccncc1)Nc1ccc(F)c(Cl)c1	8%	-8%	/	17%	0%	?
CN(Cc1cccc(F)c1)C(=O)c1ccc(S(=O)(=O)C(F)F)cc1	6%	-10%	-9%	-5%	2%	1%
O=C(Nc1nccs1)C1Cc2ccccc2CN1S(=O)(=O)c1ccc(F)cc1 (stereo not drawn)	?	?	11µM*	?	1%	24µM*
Cc1cc(C)c(S(=O)(=O)Nc2cc(SCC(=O)O)c(O)c3ccccc23)cc1C	8%	-10%	-115%	5%	-2%	?
CC1CCc2nc(NC(=O)Nc3ccc4c(c3)OCO4)sc2C1 (stereo not drawn)	3.2µM*	?	/	2.5µM*	/	1.3µM*
CCCNC(=O)c1oc2ccc3c(c2c1C)C=CC(C)(C)O3	?	?	/	3.5µM*	/	11µM*
CC(=O)C1=C(O)C(=O)N(c2ccc(Br)cn2)C1c1ccc(F)cc1 (stereo not drawn)	2.2µM*	?	1%	4µM*	1%	-6%
COc1ccc(CN(C(=O)c2oc3ccccc3c2C)C2CCS(=O)(=O)C2)cc1OC (stereo not drawn)	-2%	-4%	11µM*	-1%	0%	8%
CC(=O)c1c(C)[nH]c(-c2ccccc2)c1C	2%	?	?	-5%	-2%	?
COc1ccc2nc(NC(=O)c3ccccc3[N+](=O)[O-])sc2c1	27%	6%	/	?	/	?
CCOc1ccc(N(CC(=O)Nc2ccc(C)cc2)S(C)(=O)=O)cc1	3.5µM*	?	/	0.89µM*	/	15µM*
O=C(Nc1cccc(S(=O)(=O)N2CCCCCC2)c1)C1CCN(C(=O)c2ccc(Cl)cc2)CC1	-4%	1%	/	-8%	/	-2%
Cc1cc(-c2ccccc2)c2c(n1)sc1c(O)cc(=O)[nH]c12	-1%	0%	/	6%	/	-1%
Cc1ccc(/C(N)=N/OC(=O)Cc2cccs2)cc1	?	?	1%	?	-4%	9.5µM*
CCOC(=O)N1CCc2c(sc3[nH]c(=S)[nH]c(=S)c23)C1	0%	1%	/	-1%	/	?
CCc1ccc(NC(=O)CSc2nc3ccccc3nc2N2CCCCC2)cc1	-5%	20%	/	13%	/	?
Cn1c(NNC(=O)c2ccc(C(C)(C)C)cc2)cc(=O)n(C)c1=O	-2%	4%	13%	-1%	-3%	-14%
CC1CCc2nc(NC(=O)CN3CCOCC3)sc2C1 (stereo not drawn)	23%	?	?	?	-2%	?
O=C(c1cc(-c2cccs2)on1)N1CCOCC1	2.8µM*	?	?	?	-10%	19µM*
CC(C)C[C@H]1CN=C(Nc2ccccc2)N1CCC1CCCC1	0%	-4%	/	4%	/	0%
COc1cc(/C=C2\SC(=S)N(NC(=O)c3ccccc3O)C2=O)ccc1O	-2%	4%	/	-4%[1.84 µM]	/	17µM*
Cn1ncc(Br)c1C(=O)Nc1c(F)c(F)cc(F)c1F	-6%	17%	25µM*	-5%	0%	0%
CC(=O)Nc1sc(N/N=C\c2ccccc2Cl)nc1-c1cccs1	4%	?	-20%	13%	0%	-18%
O=C(O)c1ccc(N/N=C/c2ccnc3ccccc23)cc1	0.56µM*	?	/	?	/	1.3µM*
CCOC(=O)C1(Cc2cccc(OC)c2)CCCN(C(=O)c2cc(C)[nH]n2)C1 (stereo not drawn)	-3%	-5%	/	-2%	0%	1%
CN(c1ccc(C(=O)Nc2ccc3c(c2)OCO3)cc1)S(C)(=O)=O	2.8µM*	15%	/	4µM*	/	12µM*
COc1ccc(C2=NCN(c3ccc(C)cc3)C(=S)N2)cc1	?	16µM*	?	2.8µM*	-6%	12µM*
O=C(Nc1nc2ccccc2[nH]1)C12CC3CC(CC(C3)C1)C2	2µM*	?	14µM*	2.8µM*	-2%	3.4µM*
